Compounds without any hit were thinned out: in the full panel of roughly 83,000, 20% have a hit.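 Single-dose data. Exposure time 48 hours. Values below 10 considered active.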 Unmarked numbers belong to inactive results. Calls of active or inactive are those of the source.

Some test systems named below: MOLT-4 leukemia; SR leukemia; RPMI-8226 leukemia; OVCAR-8 ovarian; OVCAR-5 ovarian; OVCAR-4 ovarian; SK-OV-3 ovarian; IGROV1 ovarian; OVCAR-3 ovarian; HS 578T breast; NCI/ADR-RES ovarian; T-47D breast; BT-549 breast; MDA-MB-435 melanoma; SW-620 colon; MCF7 breast; HCT-116 colon; HCC-2998 colon; KM12 colon.
Assay in all cases: NCI-60 one-dose screen, 48 h (100 = growth as untreated, 0 = no growth, -100 = all killed)
Conditions in all cases: 10 µM unless noted

For the molecule `C/C(=C(\c1ccc(OCCN2CCOCC2)cc1)c1ccc(OC(=O)Cc2ccccc2)cc1)c1ccc(Cl)cc1`, the growth is 56.3% in the experiment with MOLT-4 leukemia; 114% with SR leukemia; 57.6% with RPMI-8226 leukemia; 97.7% with OVCAR-8 ovarian; 95.2% with OVCAR-5 ovarian; 98.5% in the experiment on OVCAR-4 ovarian. For the same molecule, the growth is 110% with SK-OV-3 ovarian; 106% in the experiment on IGROV1 ovarian; 95.8% in the experiment with OVCAR-3 ovarian; 104% with HS 578T breast; 95.8% in the experiment on NCI/ADR-RES ovarian; 78% in the experiment on T-47D breast. The growth in the experiment with BT-549 breast was 91.1%; in the experiment with MDA-MB-435 melanoma it was 91.4%; in the experiment on SW-620 colon, 98.6%; with MCF7 breast, 83.5%; with HCT-116 colon it was 75.7%; in the experiment on HCC-2998 colon, 88.4%. Also, in the experiment on KM12 colon, the growth is 99.3%.
In the case of `C[Se]/C=C1/C(=O)N(c2c(Cl)cccc2Cl)c2ccccc21`, the growth with MOLT-4 leukemia was 10.2%; with SR leukemia, 2.07% (active); with RPMI-8226 leukemia it was 2.93% (active); in the experiment on OVCAR-8 ovarian, -15.2% (active); in the experiment with OVCAR-5 ovarian, 28.7%; in the experiment on OVCAR-4 ovarian it was 34.3%. The growth in the experiment with SK-OV-3 ovarian was 61.5%; in the experiment with IGROV1 ovarian, 44.7%; in the experiment on OVCAR-3 ovarian, 20.3%; in the experiment with HS 578T breast it was 13%; in the experiment with NCI/ADR-RES ovarian, 9.06% (active); in the experiment with T-47D breast, 65.8%. The growth is -35.6% (active) in the experiment with BT-549 breast; -30.3% (active) in the experiment on MDA-MB-435 melanoma; 19.3% in the experiment with SW-620 colon; 17.3% in the experiment with MCF7 breast; 11.4% with HCT-116 colon; 77.2% in the experiment on HCC-2998 colon. For the same molecule, in the experiment with KM12 colon, the growth was 72%.
Consider `O=C(CBr)OCCOC(=O)CBr`, for which the growth in the experiment with MOLT-4 leukemia was 64.1%; in the experiment with SR leukemia it was 8.37% (active); in the experiment on RPMI-8226 leukemia, 33.8%; with OVCAR-8 ovarian it was 93.7%; in the experiment on OVCAR-5 ovarian it was 117%; in the experiment with OVCAR-4 ovarian, 38.3%. Moreover, the growth in the experiment on SK-OV-3 ovarian was 133%; in the experiment on IGROV1 ovarian it was -45.8% (active); in the experiment on OVCAR-3 ovarian it was 87.5%; in the experiment with HS 578T breast, 3.4% (active); with NCI/ADR-RES ovarian, 99.9%; in the experiment with T-47D breast, 79.5%. Moreover, the growth in the experiment with BT-549 breast is 65.4%; in the experiment with MDA-MB-435 melanoma, 91.6%; in the experiment on SW-620 colon, 58.1%; with MCF7 breast, 68.5%; with HCT-116 colon it was 69.2%; in the experiment on HCC-2998 colon, 110%. Moreover, in the experiment with KM12 colon, the growth was 99.5%.
Consider `CC[C@H](C)[C@H](NC(=O)[C@H]1CCCCN1C)C(=O)N(C)[C@H](C[C@@H](OC(C)=O)c1nc(C(=O)N[C@@H](Cc2ccccc2)C[C@H](C)C(=O)O)cs1)C(C)C`, for which the growth in the experiment on MOLT-4 leukemia was 12.8%; in the experiment with SR leukemia, 2.65% (active); in the experiment on RPMI-8226 leukemia, 34.1%; in the experiment with OVCAR-8 ovarian, 21%; in the experiment with OVCAR-5 ovarian it was 57.7%; in the experiment with OVCAR-4 ovarian it was 52.6%. For the same molecule, the growth was 12.3% in the experiment on SK-OV-3 ovarian; 30.2% with IGROV1 ovarian; -4.44% (active) in the experiment on OVCAR-3 ovarian; 25.3% in the experiment with HS 578T breast; 12.2% in the experiment on NCI/ADR-RES ovarian; 70.5% with T-47D breast. In addition, the growth in the experiment on BT-549 breast is -37.2% (active); with MDA-MB-435 melanoma, -10.9% (active); in the experiment on SW-620 colon it was 35.2%; in the experiment on MCF7 breast, 14.6%; in the experiment on HCT-116 colon, 5.71% (active); with HCC-2998 colon, 13.7%. Further, the growth in the experiment on KM12 colon is 0.294% (active).
For the molecule `Cc1ccc(S(=O)(=O)n2cc([C@@]3(O)C[C@H](CSC#N)OC3=O)c3ccccc32)cc1`, the growth in the experiment on MOLT-4 leukemia is 7.16% (active); in the experiment with SR leukemia, 49%; in the experiment on RPMI-8226 leukemia, 16.3%; with OVCAR-8 ovarian, 83.2%; in the experiment on OVCAR-5 ovarian, 83.9%; in the experiment on OVCAR-4 ovarian, 75.7%. In addition, the growth in the experiment with SK-OV-3 ovarian was 99.6%; in the experiment on IGROV1 ovarian it was 71.6%; in the experiment with OVCAR-3 ovarian, 54.8%; in the experiment on HS 578T breast, 44.4%; in the experiment with NCI/ADR-RES ovarian, 82.2%; in the experiment on T-47D breast, 62.8%. In addition, the growth is 70.9% in the experiment on BT-549 breast; 63.3% in the experiment with MDA-MB-435 melanoma; 36.1% with SW-620 colon; 23.6% with MCF7 breast; 45.6% with HCT-116 colon; 25.1% in the experiment on HCC-2998 colon. In addition, in the experiment with KM12 colon, the growth was 68.7%.
Regarding `COc1cc(/C=C\[N+](=O)[O-])ccc1OCc1ccccc1`, the growth in the experiment with MOLT-4 leukemia is 1.1% (active); in the experiment with SR leukemia it was -24.2% (active); in the experiment on RPMI-8226 leukemia it was -45.6% (active); with OVCAR-8 ovarian it was 52.9%; with OVCAR-5 ovarian it was 98.5%; in the experiment on OVCAR-4 ovarian, 85.3%. In addition, the growth is 91.4% in the experiment on SK-OV-3 ovarian; 7.94% (active) in the experiment on IGROV1 ovarian; 19.9% in the experiment on OVCAR-3 ovarian; 42.9% in the experiment on HS 578T breast; 69.2% in the experiment with NCI/ADR-RES ovarian; 49% in the experiment on T-47D breast. Moreover, the growth was 37.2% in the experiment with BT-549 breast; 20% in the experiment on MDA-MB-435 melanoma; 47.4% in the experiment with SW-620 colon; 9.62% (active) in the experiment with MCF7 breast; 1% (active) in the experiment on HCT-116 colon; -70.4% (active) in the experiment on HCC-2998 colon. In the experiment with KM12 colon, the growth is 23.6%.
Take `CC(C)CCC1C(=O)NC(=O)NC1=O`: the growth with MOLT-4 leukemia is 99.1%; with SR leukemia it was 93.5%; in the experiment with RPMI-8226 leukemia, 113%; with OVCAR-8 ovarian it was 98.4%; with OVCAR-5 ovarian, 107%; in the experiment with OVCAR-4 ovarian it was 99.2%. Further, the growth is 88.2% in the experiment with SK-OV-3 ovarian; 96% in the experiment on IGROV1 ovarian; 101% in the experiment on OVCAR-3 ovarian; 96.6% with HS 578T breast; 105% in the experiment on NCI/ADR-RES ovarian; 78.6% in the experiment with T-47D breast. The growth in the experiment with BT-549 breast was 100%; with MDA-MB-435 melanoma it was 99.7%; in the experiment with SW-620 colon, 91.8%; with MCF7 breast, 88.8%; with HCT-116 colon it was 98.1%; with HCC-2998 colon, 107%. The growth with KM12 colon is 98.5%.

These data come from PubChem BioAssay (NCI).
